Records with an inconclusive call do not appear. Where a call stands in place of a potency, no number is given. Activity calls are given as the source filed them. The call rests on the fitted dose curve; in most records, active means well fitted inhibition curve with a large enough effect; inconclusive means small, poorly fitted or top-dose-only effect; inactive means flat fitted curve, though single readings scatter.

This experiment has as its target Aldehyde dehydrogenase, mitochondrial (Homo sapiens) (UniProt P05091). The experiment is described as follows: qHTS for Inhibitors of the Aldehyde Dehydrogenase Family (ALDH2) Primary screen (AID 2061308). Further: nearly all actives have a fitted effect of over 55% in size. To be noted: ALDH2 enzyme inhibition qHTS, 1536-well; series mostly up to 56 µM. Background: qHTS replaces the single test concentration by a dilution series.
Turning to `C=CC(C)(O)CC/C=C(\C)C(=O)O[C@@H]1[C@@H](O)[C@H](OC(C)(C=C)CC/C=C(\C)C(=O)O)O[C@H](CO)[C@H]1OC(=O)/C(C)=C/CCC(C)(O)C=C` (stereo not given in full), the Potency entry was “inactive”.
The value for `CC(=O)OC1C(O)CC2(C)C(CCC(C)C23Cc2c(O)cc(CO)c(C=O)c2O3)C1(C)C` (stereo not given) was “inactive”; that for `CC(C)=CCC(O)/C(C)=C/CO[C@@H]1O[C@H](CO)[C@@H](O)[C@H](O)[C@H]1O` (stereo not given in full) was “inactive”; that for `CC(/C=C/C1(O)C(C)(C)CC(O)CC1(C)O)OC1OC(CO)C(O)C(O)C1O` (stereo not given) was “inactive”.
The value for `C=C1CC2[C@@]3(C)C=CC(=O)C(C)(C)C3=C(O)C(=O)[C@@]2(C)C2(C(=O)OC)C(=O)C(C)OC(=O)[C@@]12C` (stereo not given in full) was “inactive”.
Then `OC[C@H]1O[C@@H](Oc2cc(O)c3c(c2)O[C@@H](c2ccc(O)cc2)[C@H](O)C3)[C@H](O)[C@@H](O)[C@@H]1O`, with “inactive”.
As for `CC(=O)OC1CC2C(C)(C)C(=O)C=CC2(C)C2CC(=O)C3=C(CCC3C3=CC(O)OC3=O)C12C` (stereo not given), the Potency result was “inactive”.
The value for `CC(C)=CCC/C(C)=C/CO[C@@H]1O[C@H](CO)[C@@H](O)[C@H](O)[C@H]1O` was “inactive”; that for `COc1c2c(c(C)c3c1C(=O)OC3)OC1(C)CC(O)C34OC(OC)(OC3(C)C)C(O)CC4(C)C1C2` (stereo not given) was “inactive”.
Then `C=CC(C)(O)C1CC2C3(C)CCCC(C)(C)C3C(O)C(O)C2(C)O1` (stereo not given), with “inactive”.
Then `CC1=C(c2ccc(NC(=O)c3c(F)cccc3F)cc2)CN(c2nccs2)CC1`, with “inactive”; and `CC1OC(=O)C[C@@H]2C(C(=O)O)=CO[C@@H](O[C@H]3O[C@H](CO)[C@@H](O)[C@H](O)[C@H]3O)[C@H]12` (stereo not given in full), with “inactive”.
On to `COc1c(C)c(OCC(O)C(C)(C)O)cc2c1CNC2=O` (stereo not given), for which the Potency entry was “inactive”.
Take `CC1(C)CC[C@]2(C(=O)O[C@@H]3O[C@H](CO)[C@@H](O)[C@H](O)[C@H]3O)CC[C@]3(C)C(=CCC4[C@@]5(C)CC[C@H](O[C@@H]6O[C@H](C(=O)O)[C@@H](O[C@@H]7O[C@H](CO)[C@@H](O)[C@H](O)[C@H]7O)[C@H](O)[C@H]6O[C@@H]6O[C@H](CO)[C@@H](O)[C@H](O)[C@H]6O)C(C)(C)C5CC[C@]43C)C2C1` (stereo not given in full): the Potency result was “inactive”.
Consider `CC(C)n1cnc2c(-c3cnc(N)nc3)nc(N3CCOCC3)nc21`, for which the Potency result was “inactive”.
The value for `C=CC(=O)N1CCCC(n2nc(-c3ccc(Oc4ccccc4)cc3)c3c(N)ncnc32)C1` (stereo not given) was “inactive”; that for `CC(NC(=O)[C@H](Cc1ccccc1)NC(=O)OCc1ccccc1)C(=O)CF` (stereo not given in full) was “inactive”.
Then `COC1(CC(C)C)NC(=O)C(O)(Cc2ccccc2)NC1=O` (stereo not given), with “inactive”; and `CC(=O)OC1C(c2ccccc2)CCC(c2ccccc2)C1OC(C)=O` (stereo not given), with “inactive”; and `COc1cc2c(cc1OC)CN(C(=O)[C@@H](NCc1ccncc1)C(C)(C)C)CC2`, with “inactive”.
Then `COc1cc(/C=C/C(=O)O)ccc1O[C@@H]1O[C@H](CO)[C@@H](O)[C@H](O)[C@H]1O[C@@H]1OC[C@](O)(CO)[C@H]1O`, with “inactive”; and `Cc1cccc(N2CCN(C(=O)c3cc(S(=O)(=O)N(C)C)ccc3N3CCCC3)CC2)c1C`, with “inactive”; and `Nc1nonc1C(=Nc1ccc(F)c(Cl)c1)NO`, with “inactive”.
In the case of `Cc1coc2c1CC1OC1(C)CCC1OC1(C)C2` (stereo not given), the Potency entry is “inactive”.
Then `C=C1CC[C@@H]2[C@](C)(CO)[C@H](O)CC[C@@]2(C)[C@@H]1C/C=C1/C(=O)OCC1OC(=O)/C(=C/CO)C(O)C[C@@H]1C(=C)CC[C@@H]2[C@](C)(CO)[C@H](O)CC[C@]21C` (stereo not given in full), with “inactive”; and `CCCC(=O)C1(c2ccccc2)CCN(C(=O)[C@@H](Cc2ccc(OC)cc2)NC(=O)[C@@H](N)Cc2cncn2C)CC1`, with “inactive”; and `COc1cc(CCC2=NN=C(NC(=O)c3ccc(N4C[C@@H](C)N[C@@H](C)C4)cc3)C2)cc(OC)c1`, with “inactive”.
As for `COc1ccc2c3c1O[C@H]1C[C@@H](O)C=C[C@@]31CCN(C)C2`, the Potency result is “inactive”.
On to `O=C(COc1cccc2c(=O)[nH]ccc12)c1ccccc1`, for which the Potency entry was “inactive”.
Consider `CCC(CC)Nc1nc(C)c(-c2ccc(OC(F)(F)F)cc2OC)nc1OC`, for which the Potency entry was “inactive”.
For the compound `CC1CCC23COC(=O)C2=CC(O)CC3C1(C)CCc1ccoc1` (stereo not given), the Potency entry is “inactive”.
For the compound `CC(=O)OCC1=C[C@@H]2OC(=O)C3=CO[C@@H](O[C@@H]4O[C@H](CO)[C@@H](O)[C@H](O)[C@H]4O)[C@H]1[C@@H]32`, the Potency entry was “inactive”.
The value for `C=C1C(OC(=O)/C(C)=C\C)[C@@]23CCC4[C@@](C)(CCC[C@@]4(C)C(=O)O)C2CC[C@H]1C3OC(C)=O` (stereo not given in full) was “inactive”; that for `CC1CCC2C(C)(C)[C@H](O)CC[C@]2(C)C12Cc1c(O)cc3c(c1O2)CN(C(CCC(=O)O)C(=O)O)C3=O` (stereo not given in full) was “inactive”; that for `CCC/C=C1\OC(=O)C2=C1CCC(O)C2O` (stereo not given) was “inactive”.
The value for `C=C(C)C1CCC(C)C12CC(O)C1(C)OC1C2OC(=O)C(N)CCC(=O)O` (stereo not given) was “inactive”; that for `CC(=O)OC/C(=C/C(=O)O)CC[C@@H]1C(C)=CC(=O)[C@@H]2C(C)(C)CCC[C@@]12C` was “inactive”.
Then `C=CC(C)(C)c1[nH]c2cc3c(cc2c1CC1NC(=O)C2CCCN2C1=O)C=CC(C)(C)O3` (stereo not given), with “inactive”.
As to `C=C[C@@](C)(CCC=C(C)C)O[C@@H]1O[C@H](CO[C@@H]2OC[C@H](O)[C@H](O)[C@H]2O)[C@@H](O)[C@H](O)[C@H]1O`, the Potency entry is “inactive”.
As for `C=CC1C(O[C@@H]2O[C@H](CO)[C@@H](O)[C@H](O)[C@H]2O)OC=C(C(=O)OC)C1CC(=O)O` (stereo not given in full), the Potency entry is “inactive”.

The values are drawn from PubChem BioAssay (NCATS).
